Source: PubChem BioAssay (NCATS)
Records with an inconclusive call do not appear. Unmarked numbers belong to inactive results. Active and inactive are the calls of the source. Unless noted, calls follow the shape of the dose curve; as a rule, active = well fitted curve in the direction sought with a large enough effect in the repeat runs; inconclusive = weak or mixed curves; inactive = no such curve, though single readings can be large; an effect the other way counts as inactive or inconclusive.

Columns and labels:
[1] = biological target: Cytochrome P450 2D6 (Homo sapiens) (UniProt P10635); experiment: Cytochrome P450 family 2 subfamily D member 6 (CYP2D6) small molecule antagonists: luciferase biochemical (cell-free) qHTS assay (AID 1645840); also: nearly all actives have a fitted effect of over 55% in size; also: potency is read from the fitted curve at half-maximal effect
How it was run: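 P450-Glo CYP2D6 system: proluciferin substrate converted by enzyme to luciferin, read by luminescence proportional to activity. Enzyme-substrate mix with compound 10 min at room temperature, then NADPH regeneration 1 h before detection reagent.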

[2] = biological target: Cytochrome P450 2C9 (Homo sapiens) (UniProt P11712); experiment: Cytochrome P450 family 2 subfamily C member 9 (CYP2C9) small molecule antagonists: luciferase biochemical (cell-free) qHTS assay (AID 1645842); also: nearly all actives have a fitted effect of over 55% in size; also: potency is read from the fitted curve at half-maximal effect
How it was run: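 P450-Glo CYP2C9 system: proluciferin substrate with enzyme in mix containing 0.4% BSA, 10 min at room temperature, then NADPH regeneration solution added and incubated 1 h at 37C. Detection reagent stopped reaction; luminescence read after 20 min as RLU.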

[3] = biological target: Rap guanine nucleotide exchange factor 3 (Homo sapiens) (UniProt O95398); experiment: Confirmatory qHTS for antagonist of cAMP-regulated guanine nucleotide exchange factor 3 (EPAC1) (AID 1645880; active = well fitted curve in the direction sought with a large enough effect; an effect the other way counts as inactive or inconclusive; also: nearly all actives have a fitted effect of over 55% in size; also: potency is read from the fitted curve at half-maximal effect)
How it was run: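 Released BODIPY-GDP fluoresces less than Rap1-bound BODIPY-GDP; the signal is followed at 480/540 nm at 5-min intervals over 30 min, after 5 min at room temperature. Reactions contain 100 nM EPAC1, 250 nM RAP1B-BODIPY-GDP and 50 uM GDP; results are normalized to ATA and DMSO.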

[4] = biological target: Rap guanine nucleotide exchange factor 3 (Homo sapiens) (UniProt O95398); experiment: Confirmatory qHTS for agonist of cAMP-regulated guanine nucleotide exchange factor 3 (EPAC1) (AID 1645881; active = well fitted curve in the direction sought with a large enough effect; an effect the other way counts as inactive or inconclusive; also: nearly all actives have a fitted effect of over 75% in size; also: potency is read from the fitted curve at half-maximal effect)
[5] = biological target: Rap guanine nucleotide exchange factor 4 (Homo sapiens) (UniProt Q8WZA2); experiment: Confirmatory qHTS for agonist of cAMP-regulated guanine nucleotide exchange factor 4 (EPAC2) (AID 1645884; active = well fitted curve in the direction sought with a large enough effect; an effect the other way counts as inactive or inconclusive;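 also: nucleotide exchange releases bodipy-GDP from Rap1 and this lowers its fluorescence; nearly all actives have a fitted effect of over 65% in size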)
[6] = biological target: Rap guanine nucleotide exchange factor 4 (Homo sapiens) (UniProt Q8WZA2); experiment: Confirmatory qHTS for antagonist of cAMP-regulated guanine nucleotide exchange factor 4 (EPAC2) (AID 1645885; active = well fitted curve in the direction sought with a large enough effect; an effect the other way counts as inactive or inconclusive; also: nearly all actives have a fitted effect of over 25% in size; also: potency is read from the fitted curve at half-maximal effect)
[7] = biological target: Rap guanine nucleotide exchange factor 3 (Homo sapiens) (UniProt O95398); experiment: Counterscreen qHTS for agonist of cAMP-regulated guanine nucleotide exchange factor 3 (EPAC1) (AID 1645889; active = well fitted curve in the direction sought with a large enough effect; an effect the other way counts as inactive or inconclusive; also: nearly all actives have a fitted effect of over 40% in size; also: potency is read from the fitted curve at half-maximal effect)
How it was run: (§1)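 Rap1B-BODIPY-GDP 250 nM + GDP 50 uM; cpds 7-pt, final 9.74 nM–152 uM (activator mode) or from 7.32 nM upwards (inhibitor mode); RT; FI 480/540 nm at 5 and 30 min, then ± cAMP, reread.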

[8] = biological target: Glutathione peroxidase 1 (Homo sapiens) (UniProt P07203); experiment: Primary qHTS Assay for Inhibitors of Recombinant Selenoprotein Glutathione Peroxidase 1 (GPX1) (AID 1845191; active = well fitted curve in the direction sought with a large enough effect; an effect the other way counts as inactive or inconclusive; also: nearly all actives have a fitted effect of over 65% in size)
How it was run: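 NADPH consumption tracked by fluorescence at 340/450 nm between t=0 and t=15 min, room temperature. Final mix: 10 nM GPX1, 100 nM glutathione reductase, 1 mM GSH, 0.5 mM NADPH, 0.5 mM cumene hydroperoxide, 0.01% BSA; 30 min compound–enzyme preincubation.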

[9] = biological target: Rap guanine nucleotide exchange factor 3 (Homo sapiens) (UniProt O95398); experiment: Counterscreen qHTS for antagonist of cAMP-regulated guanine nucleotide exchange factor 3 (EPAC1) (AID 1645888; active = well fitted curve in the direction sought with a large enough effect; an effect the other way counts as inactive or inconclusive)
How it was run: as §1

[10] = biological target: N-terminal Xaa-Pro-Lys N-methyltransferase 1 (Homo sapiens) (UniProt Q9BV86); experiment: Confirmatory qHTS for Inhibitors of N-terminal methyltransferase 1 (NTMT1): MTaseGlo Assay (AID 1645874; active = well fitted curve in the direction sought with a large enough effect; an effect the other way counts as inactive or inconclusive; also: potency is read from the fitted curve at half-maximal effect; nearly all actives have a fitted effect of over 65% in size)
How it was run: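 SPKRIA peptide at 1 uM was methylated by 125 nM NTMT1 using 100 uM SAM over 30 min at room temperature, following a 15 min compound preincubation. Product SAH was detected luminescently.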

Sequence of Cytochrome P450 2D6 (Homo sapiens) (P10635 whole entry, looked up): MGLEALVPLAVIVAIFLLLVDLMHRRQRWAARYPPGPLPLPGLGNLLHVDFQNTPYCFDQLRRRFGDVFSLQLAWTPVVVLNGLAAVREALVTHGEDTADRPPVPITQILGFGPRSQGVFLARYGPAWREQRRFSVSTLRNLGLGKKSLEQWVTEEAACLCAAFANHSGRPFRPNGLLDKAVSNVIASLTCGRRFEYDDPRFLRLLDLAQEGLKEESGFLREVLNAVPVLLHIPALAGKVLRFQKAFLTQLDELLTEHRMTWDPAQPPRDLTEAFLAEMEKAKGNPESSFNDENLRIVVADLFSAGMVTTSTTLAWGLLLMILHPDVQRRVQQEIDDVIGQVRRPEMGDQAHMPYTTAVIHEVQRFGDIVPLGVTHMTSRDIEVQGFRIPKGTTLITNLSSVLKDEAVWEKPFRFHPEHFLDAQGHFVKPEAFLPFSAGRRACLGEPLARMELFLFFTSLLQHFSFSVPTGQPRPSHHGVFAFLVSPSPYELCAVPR
Sequence of Rap guanine nucleotide exchange factor 3 (Homo sapiens) (O95398 whole entry, looked up): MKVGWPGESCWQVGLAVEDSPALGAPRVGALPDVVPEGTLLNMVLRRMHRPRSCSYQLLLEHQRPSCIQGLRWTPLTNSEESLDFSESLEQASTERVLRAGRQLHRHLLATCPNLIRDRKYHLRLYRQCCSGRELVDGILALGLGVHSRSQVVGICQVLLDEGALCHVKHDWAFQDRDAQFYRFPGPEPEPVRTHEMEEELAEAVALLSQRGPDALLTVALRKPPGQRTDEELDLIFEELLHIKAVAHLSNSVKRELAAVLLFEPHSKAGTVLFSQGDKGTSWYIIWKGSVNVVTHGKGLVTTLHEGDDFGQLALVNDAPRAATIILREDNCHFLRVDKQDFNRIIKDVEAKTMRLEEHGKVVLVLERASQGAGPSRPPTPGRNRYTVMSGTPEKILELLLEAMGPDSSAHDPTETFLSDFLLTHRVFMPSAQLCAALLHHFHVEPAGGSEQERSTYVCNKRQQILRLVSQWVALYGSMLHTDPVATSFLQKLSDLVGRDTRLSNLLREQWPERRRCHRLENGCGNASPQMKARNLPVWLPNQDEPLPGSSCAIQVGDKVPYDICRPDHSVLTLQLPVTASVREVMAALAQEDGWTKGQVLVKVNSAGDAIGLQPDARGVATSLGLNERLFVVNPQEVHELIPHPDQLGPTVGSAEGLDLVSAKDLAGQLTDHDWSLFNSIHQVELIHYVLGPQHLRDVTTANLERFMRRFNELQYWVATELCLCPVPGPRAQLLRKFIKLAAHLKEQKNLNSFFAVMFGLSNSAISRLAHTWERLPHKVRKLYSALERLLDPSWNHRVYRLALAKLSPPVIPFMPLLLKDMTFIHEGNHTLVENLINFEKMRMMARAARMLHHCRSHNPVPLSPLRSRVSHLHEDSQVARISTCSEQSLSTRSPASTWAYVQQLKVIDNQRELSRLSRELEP
Sequence of Cytochrome P450 2C9 (Homo sapiens) (P11712 whole entry, looked up): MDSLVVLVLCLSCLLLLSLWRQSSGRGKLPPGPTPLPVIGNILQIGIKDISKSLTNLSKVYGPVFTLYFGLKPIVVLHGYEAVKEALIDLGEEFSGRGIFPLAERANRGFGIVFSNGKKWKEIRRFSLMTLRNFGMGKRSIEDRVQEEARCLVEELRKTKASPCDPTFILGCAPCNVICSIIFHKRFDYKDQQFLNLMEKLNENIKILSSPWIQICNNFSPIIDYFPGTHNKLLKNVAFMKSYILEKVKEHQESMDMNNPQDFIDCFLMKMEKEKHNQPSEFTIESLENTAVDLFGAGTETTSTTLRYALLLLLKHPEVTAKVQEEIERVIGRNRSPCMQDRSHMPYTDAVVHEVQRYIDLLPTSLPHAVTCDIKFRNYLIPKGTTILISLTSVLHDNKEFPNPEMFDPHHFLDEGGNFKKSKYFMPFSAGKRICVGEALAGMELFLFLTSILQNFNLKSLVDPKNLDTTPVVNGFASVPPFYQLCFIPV
Sequence of Rap guanine nucleotide exchange factor 4 (Homo sapiens) (Q8WZA2 whole entry, looked up): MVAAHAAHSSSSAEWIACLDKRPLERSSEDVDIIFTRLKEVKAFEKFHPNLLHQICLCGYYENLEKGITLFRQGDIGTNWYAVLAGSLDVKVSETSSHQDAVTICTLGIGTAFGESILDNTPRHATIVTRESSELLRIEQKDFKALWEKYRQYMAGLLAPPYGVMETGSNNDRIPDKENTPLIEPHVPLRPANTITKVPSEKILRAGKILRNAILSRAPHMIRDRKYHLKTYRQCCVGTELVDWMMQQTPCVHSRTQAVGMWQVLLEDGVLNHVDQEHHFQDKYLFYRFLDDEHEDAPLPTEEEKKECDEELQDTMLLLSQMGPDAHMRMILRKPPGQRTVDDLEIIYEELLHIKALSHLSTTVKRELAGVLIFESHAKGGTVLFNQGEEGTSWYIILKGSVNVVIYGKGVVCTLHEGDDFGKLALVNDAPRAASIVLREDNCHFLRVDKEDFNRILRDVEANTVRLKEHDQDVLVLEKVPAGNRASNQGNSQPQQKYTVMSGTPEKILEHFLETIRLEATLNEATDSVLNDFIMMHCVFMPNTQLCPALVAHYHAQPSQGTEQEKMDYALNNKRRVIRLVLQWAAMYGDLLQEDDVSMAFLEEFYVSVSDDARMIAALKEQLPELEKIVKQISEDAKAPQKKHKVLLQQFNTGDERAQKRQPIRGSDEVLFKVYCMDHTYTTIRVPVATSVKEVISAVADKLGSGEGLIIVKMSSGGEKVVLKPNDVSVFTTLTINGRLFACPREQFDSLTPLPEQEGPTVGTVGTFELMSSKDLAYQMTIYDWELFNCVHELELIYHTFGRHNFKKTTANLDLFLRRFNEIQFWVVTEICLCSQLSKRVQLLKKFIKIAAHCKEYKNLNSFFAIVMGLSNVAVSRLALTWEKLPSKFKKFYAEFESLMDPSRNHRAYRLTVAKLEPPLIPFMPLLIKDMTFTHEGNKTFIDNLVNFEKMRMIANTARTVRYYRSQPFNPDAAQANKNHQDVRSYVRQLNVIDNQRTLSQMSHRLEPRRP
Sequence of Glutathione peroxidase 1 (Homo sapiens) (P07203 whole entry, looked up): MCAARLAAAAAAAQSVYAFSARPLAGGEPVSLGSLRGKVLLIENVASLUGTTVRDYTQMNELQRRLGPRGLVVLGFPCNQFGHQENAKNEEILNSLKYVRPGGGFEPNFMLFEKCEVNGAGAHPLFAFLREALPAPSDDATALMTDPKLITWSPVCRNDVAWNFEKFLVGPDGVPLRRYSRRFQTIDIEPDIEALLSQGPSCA
Sequence of N-terminal Xaa-Pro-Lys N-methyltransferase 1 (Homo sapiens) (Q9BV86 whole entry, looked up): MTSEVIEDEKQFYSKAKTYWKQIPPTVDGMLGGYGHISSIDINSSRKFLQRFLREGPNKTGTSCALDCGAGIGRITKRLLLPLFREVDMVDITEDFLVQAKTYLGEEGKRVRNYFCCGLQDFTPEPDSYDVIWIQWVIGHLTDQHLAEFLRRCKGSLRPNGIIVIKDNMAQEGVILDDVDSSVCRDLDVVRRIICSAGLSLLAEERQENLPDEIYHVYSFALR

For `CCOc1ccccc1CNC(=O)C1CCN(S(=O)(=O)c2c(C)noc2/C=C/c2ccccc2F)CC1`, which Potency [1] is on record?
Its Potency is “inactive”.

And the Potency [2]?
The Potency was 0.151 µM (active).

Which results are given for `Cc1ccc(CNC(=O)C2CCN(S(=O)(=O)c3c(C)noc3/C=C/c3ccccc3F)CC2)o1`?
Potency [1]: inactive; Potency [2]: inactive

Which Potency [1] does the source give for `COc1ccc2c(CNCCc3ccccc3OC)c(C(=O)O)n(Cc3ccc(F)cc3Cl)c2c1` here?
The Potency was 12 µM (active).

What about the Potency [2] of the same compound?
The Potency was 12 µM (active).

What does the source list for `CCOC(=O)c1cnc2ccc(OC)cc2c1NCCc1ccc(OC)c(OC)c1`?
Potency [1]: 2.39 µM (active); Potency [2]: 0.849 µM (active)

How did the Potency [1] turn out when `CC1=C(C(=O)Nc2nnc(C)s2)C(c2ccccc2Cl)N=C(Nc2nc3ccccc3o2)N1` (stereo unspecified) was run?
The Potency was “inactive”.

And the Potency [2]?
The Potency was 9.52 µM (active).

`CC(CCC(=O)O)C1CC[C@H]2C3[C@H](O)C[C@@H]4C[C@H](O)CCC4(C)[C@H]3C[C@H](O)C12C` (stereo partly specified) was tested. Which Potency [1] did it give?
Its Potency is “inactive”.

What about the Potency [2] of the same compound?
Its Potency is “inactive”.

Which results are given for `Cc1ccc(CSC2=Nc3ccccc3C3=NC(CC(=O)NCc4cccs4)C(=O)N23)cc1` (stereo unspecified)?
Potency [1]: 6.74 µM (active); Potency [2]: 0.379 µM (active)

For `CCOC(=O)c1c(NC(=O)c2ccc(S(=O)(=O)N(C)C3CCCCC3)cc2)sc2c1CCN(C(C)C)C2`, which Potency [1] is on record?
The Potency was 9.52 µM (active).

What about the Potency [2] of the same compound?
The Potency was 5.35 µM (active).

What about the Potency [3] of the same compound?
Its Potency is “inactive”.

What about the Potency [4] of the same compound?
The Potency was 89.1 µM (active).

And the Potency [5]?
Its Potency is “inactive”.

And the Potency [6]?
The Potency was 4.26 µM (active).

And the Potency [7]?
The Potency was 20 µM (active).

Which Potency [1] does the source give for `CC1(C)C(/C=C/C=C/C=C/C=C2/N(CCCCS(=O)(=O)O)c3ccc4ccccc4c3C2(C)C)=[N+](CCCCS(=O)(=O)[O-])c2ccc3ccccc3c21` here?
Its Potency is 26.8 µM (active).

What about the Potency [2] of the same compound?
The Potency was 13.5 µM (active).

What about the Potency [8] of the same compound?
Its Potency is “inactive”.

How did the Potency [1] turn out when `COc1cccc(Cn2c(SCC(=O)N3CCN(c4ccc(F)cc4)CC3)nc3ccccc32)c1` was run?
The Potency was 10.7 µM (active).

And the Potency [2]?
The Potency was 2.13 µM (active).

With `Cc1ccc(Cn2c(Cc3ccccc3)nc3ccccc32)cc1` as the compound, how does the Potency [1] read?
Its Potency is 10.7 µM (active).

What about the Potency [2] of the same compound?
The Potency was 13.5 µM (active).

And the Potency [3]?
Its Potency is “inactive”.

What about the Potency [4] of the same compound?
The Potency was “inactive”.

And the Potency [6]?
The Potency was “inactive”.

And the Potency [9]?
Its Potency is “inactive”.

And the Potency [7]?
Its Potency is “inactive”.

What does the source list for `O=C(Nc1cccc(Cl)c1)c1c(NC(=O)C(F)(F)F)sc2c1CCCC2`?
Potency [1]: 4.46 µM (active); Potency [2]: 0.354 µM (active); Potency [10]: 5.4 µM (active); Potency [3]: 37.9 µM (active); Potency [4]: inactive; Potency [5]: inactive; Potency [6]: inactive; Potency [9]: inactive

For `Cc1cccn2c(=O)c3cc(C#N)c(=O)n(-c4nnc(SCc5ccc(Cl)cc5)s4)c3nc12`, which Potency [1] is on record?
The Potency was “inactive”.

And the Potency [2]?
The Potency was 6.01 µM (active).

How did the Potency [1] turn out when `COc1ccc(CCNC(=O)Cn2nc(C)c3c(C)n(-c4ccc(C)cc4)nc3c2=O)c(OC)c1` was run?
The Potency was 8.49 µM (active).

What about the Potency [2] of the same compound?
The Potency was 8.49 µM (active).

What about the Potency [3] of the same compound?
The Potency was 67.5 µM (active).

And the Potency [4]?
Its Potency is “inactive”.

What about the Potency [5] of the same compound?
Its Potency is “inactive”.

What about the outcome [6] of the same compound?
The outcome was “inactive [at 12.7 µM]”.

And the Potency [9]?
Its Potency is “inactive”.

And the Potency [7]?
Its Potency is “inactive”.
